Measurements reported in the supplement of paper PMC3334620.
Whole data set: some 33,000 sequences, median “E-score (-0.5 to 0.5)” near -0.04, cut for the highest 2% near 0.36. For the sample, the highest values were picked, then their nearest neighbours and some sequences at random.

target: T1, Hmlalpha2 (UniProt P0CY09); assay: PBM E-score (8-mer binding enrichment) (E-score (-0.5 to 0.5)); higher = stronger / more preferred TF binding; settings: protein concentration: 200 nM; construct: GST-full length
T1 sequence: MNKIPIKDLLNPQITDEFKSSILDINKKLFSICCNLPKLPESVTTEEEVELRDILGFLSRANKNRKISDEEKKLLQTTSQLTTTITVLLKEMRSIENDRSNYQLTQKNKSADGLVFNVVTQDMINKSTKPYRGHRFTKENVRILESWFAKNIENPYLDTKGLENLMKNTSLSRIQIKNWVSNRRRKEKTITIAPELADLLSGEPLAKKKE
Method: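 Universal 'all 10-mer' protein binding microarrays (Agilent AMADID 015681) probed with GST-tagged S. cerevisiae TFs (full-length or DBD) made by in vitro transcription/translation (PURExpress), about 100-200 nM. Bound TF was detected with fluorescent anti-GST. Each ungapped 8-mer (which stands for itself and its reverse complement) is scored by the PBM enrichment score (E-score), a modified Wilcoxon-Mann-Whitney statistic from -0.5 to +0.5, computed with the Universal PBM Analysis Suite. Scale: above 0.35 generally sequence-specific binding.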

| Sequence | PBM E-score |
| --- | --- |
| ACTGTTAG | -0.13 |
| ATTACGCC | 0.187 |
| ATAGCGAC | 0.106 |
| AAGTATTG | 0.0978 |
| GTTAACAA | 0.366 |
| ACTGTAAA | 0.222 |
| ACTCTACC | -0.0519 |
| GCGTGTTA | 0.46 |
| GGAAGCTA | -0.236 |
| ACTGTGTC | 0.174 |
| AAAGCGAG | 0.107 |
| AAAGAAAT | 0.175 |
| CCACGACC | -0.0888 |
| GATAAGTA | 0.0843 |
| GTAACATA | 0.355 |
| GCTTGTAA | 0.411 |
| TCTTAACA | 0.404 |
| ACTTACAC | 0.378 |
| AAGGTGGT | -0.0621 |
| AGGAAGAT | -0.192 |
| TAAGGCCA | 0.0046 |
| AAGTAAGA | 0.0354 |
| CGTTTAGA | -0.00881 |
| ATGTGTTA | 0.429 |
| GAGTAATA | 0.286 |

| Sequence | PBM E-score |
| --- | --- |
| GGCTCTTA | -0.184 |
| GTACACAC | 0.357 |
| TGTAAGAA | 0.391 |
| GACAGGCC | -0.143 |
| ATGAGGAG | -0.187 |
| AGTAGATG | 0.136 |
| GTAGCGGA | -0.0459 |
| GTACATTA | 0.316 |
| CGTTGTAG | 0.242 |
| GCGCGTAA | 0.416 |
| GATTACTA | 0.213 |
| TATTTAGA | 0.28 |
| AAGGCTTC | -0.116 |
| ATCAACAG | 0.136 |
| GTAGACGA | 0.17 |
| AGACCACT | -0.00203 |
| AAGTAGGC | -0.0798 |
| ACGTGTGA | 0.229 |
| ATGTATAA | 0.395 |
| ACCATGTG | 0.188 |
| CGTTAACG | 0.211 |
| ATCAAGTA | 0.217 |
| ATTCCCAC | -0.125 |
| CACGTTGG | 0.109 |
| CTTATGTC | 0.117 |

| Sequence | PBM E-score |
| --- | --- |
| TCAGGGCA | -0.0208 |
| ATCTACAA | 0.307 |
| GGGGGGCA | -0.328 |
| AATAACTG | 0.0798 |
| CACTGCGA | -0.0249 |
| CGTTTTTA | 0.253 |
| CCATCACA | 0.00393 |
| ATAACAAG | 0.352 |
| AGACGCCT | -0.0767 |
| TCACCTGA | -0.136 |
| GTACGACA | 0.196 |
| TCATGGAA | -0.157 |
| AGAGATAG | -0.0703 |
| AGGAAAAA | 0.00347 |
| AAATTGCC | -0.0531 |
| CATGTACC | 0.287 |
| TTCTGAAA | 0.0341 |
| ATTAACGG | -0.00314 |
| CATGTCGG | 0.265 |
| GCTTACAA | 0.275 |
| CCTACAAA | 0.0287 |
| ATATGTTC | 0.198 |
| ACATGGGT | 0.382 |
| AAGCGTGA | -0.0159 |
| GCAACATA | 0.219 |

| Sequence | PBM E-score |
| --- | --- |
| ACCGTAGT | -0.225 |
| GAGTAGCA | -0.0964 |
| CTACAGCC | -0.113 |
| ATTTGCTG | 0.024 |
| ACTGTCGC | -0.165 |
| CAGCCGTC | -0.132 |
| AAGCATGG | -0.112 |
| AGGTAATA | 0.139 |
| ATGTTGAC | 0.356 |
| AGTATACA | 0.322 |
| TAGCAGCA | -0.0647 |
| CGATGGAC | 0.0281 |
| TCGTTTAA | 0.293 |
| ATGCGTAC | 0.273 |
| CACATAAG | 0.117 |
| CCCCCCGG | -0.366 |
| AGTGCAAT | 0.00712 |
| AAGCGTAT | 0.0488 |
| CGTGTTCA | 0.369 |
| CACACGTC | 0.166 |
| CCCTCGCG | -0.199 |
| CCACGCAC | -0.0131 |
| GTAATGTA | 0.413 |
| ACATAGCA | 0.392 |
| GCTAAGGA | -0.195 |

| Sequence | PBM E-score |
| --- | --- |
| GTATAATA | 0.368 |
| TGTATAAA | 0.342 |
| CTACACAA | 0.369 |
| ATAATAAC | 0.187 |
| AGGGCCAG | -0.22 |
| ATGTTGTG | 0.362 |
| CAAATCTG | -0.0335 |
| AAGACACG | 0.373 |
| GAGCGCCA | -0.25 |
| CCATGTGC | 0.0482 |
| ACGCCCGG | -0.193 |
| TACATGGA | 0.429 |
| ATGTTTCC | 0.0968 |
| ACACGAAT | 0.356 |
| AGGCCAAG | -0.247 |
| ACAGCCGG | -0.073 |
| ATGTATAC | 0.435 |
| GTCTACAC | 0.364 |
| CCGATCAA | -0.0314 |
| GCATGAAC | 0.104 |
| GCGTGTCA | 0.382 |
| ACCATGTC | 0.296 |
| CCTTCACA | 0.0306 |
| CCGTGTAG | 0.452 |
| ACATATGG | 0.104 |

| Sequence | PBM E-score |
| --- | --- |
| TAGGCGGA | 0.0174 |
| GCGCAACC | -0.228 |
| ACCAAATA | 0.191 |
| CCATGCTA | 0.0439 |
| GTGGCCCA | -0.191 |
| GGTAATTA | 0.25 |
| AAATGTAA | 0.394 |
| ACGTGTAT | 0.402 |
| ACACGCAG | 0.313 |
| CGAATGCA | 0.145 |
| TCGTTAAA | 0.126 |
| TCACACAA | 0.23 |
| ATGACGCC | -0.105 |
| ACTACAAT | 0.137 |
| GGACTAGA | -0.227 |
| ACTACACC | 0.166 |
| AATGTACG | 0.108 |
| GCCTGTAC | 0.101 |
| AACACAGC | 0.379 |
| AACTACAC | 0.42 |
| AACACGAG | 0.377 |
| CATACCTC | 0.0518 |
| GTATAACA | 0.378 |
| CATTTACC | 0.144 |
| AGGTAAGA | -0.0177 |

| Sequence | PBM E-score |
| --- | --- |
| ACATGTCA | 0.402 |
| CTATGTAA | 0.485 |
| CGCGTGCA | -0.0161 |
| ATCAACAA | 0.306 |
| GCACGCCC | -0.0771 |
| CTTATGCA | 0.135 |
| GTCGCGGA | -0.252 |
| CAAACCCG | -0.0693 |
| GCCGTGAA | -0.197 |
| AACACATC | 0.291 |
| ATTATACA | 0.34 |
| AAACATAA | 0.348 |
| CTGTATTC | 0.255 |
| CTTCAATA | 0.173 |
| AAAACGTT | 0.0264 |
| ACGTAAGC | 0.0597 |
| CACTCGCA | 0.0187 |
| AAGGGCCT | -0.136 |
| CATTTACA | 0.442 |
| AGTGCATA | 0.1 |
| AATACGCC | 0.0351 |
| GCTATGCA | -0.0142 |
